Test results reported in PubChem BioAssay.
Unmarked numbers belong to inactive results. Calls of active or inactive are those of the source.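 The calls were made as follows, unless noted: active = GFP response above 150% of the DMSO level; inconclusive = fewer than 70 events counted for a yeast strain; inactive = the rest.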

Test: modulators of MEP2-GFP levels in yeast, confirmation, S. cerevisiae, flow cytometry GFP, cherry picks (AID 2272;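 active = GFP response above 150% of the DMSO control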;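 also: ratio of well signal to plate DMSO mean so 100% equals DMSO level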)
Conditions: S. cerevisiae MEP2-GFP strain, 3 h, at 10 µM, active compounds read high

**Q.** For `O=C1NC(=S)N(c2ccccc2)C(=O)/C1=C/c1ccco1`, which GFP response vs DMSO is on record?
**A.** The GFP response vs DMSO was 122%.

**Q.** For `O=C1NC(=O)N(Cc2ccco2)C(=O)/C1=C/c1ccc(-c2cccc([N+](=O)[O-])c2)o1`, which GFP response vs DMSO is on record?
**A.** Its GFP response vs DMSO is 94.7%.

**Q.** With `CC1(C)OC(c2ccccc2)=C/C(=C/C=C2C(=O)NC(=S)NC2=O)O1` as the compound, how does the GFP response vs DMSO read?
**A.** Its GFP response vs DMSO is 145%.

**Q.** Which GFP response vs DMSO does the source give for `O=C1NC(=O)N(CCc2ccc(F)cc2)C(=O)/C1=C/c1cccs1` here?
**A.** Its GFP response vs DMSO is 94.4%.

**Q.** For `C[C@]12CCC(=O)C(O)=C1CC[C@@H]1[C@@H]2CC[C@]2(C)C(=O)CC[C@@H]12`, which GFP response vs DMSO is on record?
**A.** The GFP response vs DMSO was 102%.

**Q.** With `CN1CCN(c2ccc([N+](=O)[O-])c(Sc3ccccn3)c2)CC1` as the compound, how does the GFP response vs DMSO read?
**A.** Its GFP response vs DMSO is 105%.

**Q.** Which GFP response vs DMSO does the source give for `O=C1/C(=C\c2ccc(Cl)c(Cl)c2)N2CCC1CC2` here?
**A.** The GFP response vs DMSO was 92.6%.

**Q.** With `CCC(C)N1C(=O)/C(=C\c2cnc(N(C)C)nc2)C(=O)NC1=S` (configuration not stated) as the compound, how does the GFP response vs DMSO read?
**A.** The GFP response vs DMSO was 104%.

**Q.** For `Nc1ccc2ccc3cccc[n+]3c2c1`, which GFP response vs DMSO is on record?
**A.** Its GFP response vs DMSO is 257% (active).

Test: AGP1-GFP expression modulators, hit retest, confirmation, cell-based, flow cytometry, S. cerevisiae, cherry picks (AID 2273);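 also: median GFP channel fluorescence over the whole cell population gate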
Conditions: S. cerevisiae AGP1-GFP strain, 3 h, at 10 µM

**Q.** For `O=C1NC(=S)N(c2ccccc2)C(=O)/C1=C/c1ccco1`, which GFP response, % of DMSO is on record?
**A.** Its GFP response, % of DMSO is 103%.

**Q.** With `O=C1NC(=O)N(Cc2ccco2)C(=O)/C1=C/c1ccc(-c2cccc([N+](=O)[O-])c2)o1` as the compound, how does the GFP response, % of DMSO read?
**A.** The GFP response, % of DMSO was 90.9%.

**Q.** For `CC1(C)OC(c2ccccc2)=C/C(=C/C=C2C(=O)NC(=S)NC2=O)O1`, which GFP response, % of DMSO is on record?
**A.** The GFP response, % of DMSO was 92.3%.

**Q.** For `O=C1NC(=O)N(CCc2ccc(F)cc2)C(=O)/C1=C/c1cccs1`, which GFP response, % of DMSO is on record?
**A.** The GFP response, % of DMSO was 101%.

**Q.** With `C[C@]12CCC(=O)C(O)=C1CC[C@@H]1[C@@H]2CC[C@]2(C)C(=O)CC[C@@H]12` as the compound, how does the GFP response, % of DMSO read?
**A.** The GFP response, % of DMSO was 101%.

**Q.** With `CN1CCN(c2ccc([N+](=O)[O-])c(Sc3ccccn3)c2)CC1` as the compound, how does the GFP response, % of DMSO read?
**A.** Its GFP response, % of DMSO is 98%.

**Q.** Which GFP response, % of DMSO does the source give for `O=C1/C(=C\c2ccc(Cl)c(Cl)c2)N2CCC1CC2` here?
**A.** Its GFP response, % of DMSO is 95.5%.

**Q.** Which GFP response, % of DMSO does the source give for `CCC(C)N1C(=O)/C(=C\c2cnc(N(C)C)nc2)C(=O)NC1=S` (configuration not stated) here?
**A.** The GFP response, % of DMSO was 97.2%.

**Q.** For `Nc1ccc2ccc3cccc[n+]3c2c1`, which GFP response, % of DMSO is on record?
**A.** The GFP response, % of DMSO was 110%.

Test: modulators of CIT2-GFP expression in yeast, confirmation, S. cerevisiae, GFP fusion, cherry picks, mother/daughter gates (AID 2274)
Conditions: S. cerevisiae CIT2-GFP strain, flow cytometry, 3 h; at 10 µM; active compounds read high

**Q.** Which GFP response, % of DMSO does the source give for `O=C1NC(=S)N(c2ccccc2)C(=O)/C1=C/c1ccco1` here?
**A.** The GFP response, % of DMSO was 84.8%.

**Q.** For `O=C1NC(=O)N(Cc2ccco2)C(=O)/C1=C/c1ccc(-c2cccc([N+](=O)[O-])c2)o1`, which GFP response, % of DMSO is on record?
**A.** The GFP response, % of DMSO was 93%.

**Q.** Which GFP response, % of DMSO does the source give for `CC1(C)OC(c2ccccc2)=C/C(=C/C=C2C(=O)NC(=S)NC2=O)O1` here?
**A.** The GFP response, % of DMSO was 119%.

**Q.** For `O=C1NC(=O)N(CCc2ccc(F)cc2)C(=O)/C1=C/c1cccs1`, which GFP response, % of DMSO is on record?
**A.** The GFP response, % of DMSO was 81%.

**Q.** Which GFP response, % of DMSO does the source give for `C[C@]12CCC(=O)C(O)=C1CC[C@@H]1[C@@H]2CC[C@]2(C)C(=O)CC[C@@H]12` here?
**A.** The GFP response, % of DMSO was 104%.

**Q.** With `CN1CCN(c2ccc([N+](=O)[O-])c(Sc3ccccn3)c2)CC1` as the compound, how does the GFP response, % of DMSO read?
**A.** The GFP response, % of DMSO was 103%.

**Q.** For `O=C1/C(=C\c2ccc(Cl)c(Cl)c2)N2CCC1CC2`, which GFP response, % of DMSO is on record?
**A.** The GFP response, % of DMSO was 100%.

**Q.** With `CCC(C)N1C(=O)/C(=C\c2cnc(N(C)C)nc2)C(=O)NC1=S` (configuration not stated) as the compound, how does the GFP response, % of DMSO read?
**A.** Its GFP response, % of DMSO is 106%.

**Q.** With `Nc1ccc2ccc3cccc[n+]3c2c1` as the compound, how does the GFP response, % of DMSO read?
**A.** The GFP response, % of DMSO was 199% (active).
